Most compounds without a hit are left out; they make up all but 3.7% or so of the library.
Wnt bcat act – Wnt/beta-catenin pathway activators, primary screen, cell-based, plate reader, single point; Wnt/beta-catenin reporter cell assay, activator; activation, % at 9.35 µM; actives 1.2% (n = 300,000); AID 743398, 2014; in the data active = activation above about 30%, passing the limit was not always enough; inconclusive = no clear call, values can overlap the other calls;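 also: 0% = neutral control wells and 100% = positive control wells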
AF4-AF9 inh – inhibitors of AF4 peptide binding to AF9, primary screen, biochemical, AlphaScreen, biotin-AF4 peptide, FLAG-AF9, single point; Protein AF-9 (Homo sapiens), P42568; actives 0.47% (n = 350,000); AID 651704, 2012; inhibition, % at 10 µM;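 active = every replicate reaching a set inhibition limit, whatever the replicate mean, cut at about 25% in these data; inconclusive = mean inhibition reaches that limit but some replicates miss it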;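 also: 0% = plate neutral control median and 100% = total signal loss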
Target sequence (P42568 whole entry, looked up): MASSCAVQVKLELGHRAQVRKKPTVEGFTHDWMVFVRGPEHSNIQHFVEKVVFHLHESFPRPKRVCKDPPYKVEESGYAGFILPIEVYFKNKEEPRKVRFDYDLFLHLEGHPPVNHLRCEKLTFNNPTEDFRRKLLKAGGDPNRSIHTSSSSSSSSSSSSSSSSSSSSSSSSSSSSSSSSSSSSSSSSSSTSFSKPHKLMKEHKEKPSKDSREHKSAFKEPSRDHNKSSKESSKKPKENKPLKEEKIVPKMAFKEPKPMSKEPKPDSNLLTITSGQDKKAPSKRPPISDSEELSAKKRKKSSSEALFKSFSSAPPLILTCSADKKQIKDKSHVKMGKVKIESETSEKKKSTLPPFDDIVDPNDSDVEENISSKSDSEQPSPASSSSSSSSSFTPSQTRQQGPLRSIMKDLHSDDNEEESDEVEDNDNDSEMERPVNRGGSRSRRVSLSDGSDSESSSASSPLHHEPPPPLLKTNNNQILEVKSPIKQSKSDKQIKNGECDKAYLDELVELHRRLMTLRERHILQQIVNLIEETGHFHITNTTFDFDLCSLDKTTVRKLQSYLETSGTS
esBAF inh – Bmi1 luciferase reporter increase in mESCs, primary screen, esBAF inhibitor project, mouse ES cells, Bmi1 luciferase knock-in, single point. 24 h; 100% = twice the neutral-well signal. actives 2% (n = 350,000). reporter increase, % at 12.5 µM; in the data active = activation above about 40%; inconclusive = no clear call, values can overlap the other calls;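 also: 0% = median of the plate's neutral control wells and 100% = double that signal; a rise in the Bmi1 reporter signal indicates esBAF inhibition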
MITF act – activators of MITF-driven TRPM1 promoter reporter, primary screen, cell-based, SK-MEL-5, luciferase, single point; SK-MEL-5 TRPM1-promoter luciferase, 24 h; % of positive control, neutral wells = 0; activation, % at 12.5 µM; actives 0.75% (n = 300,000); AID 588334, 2011;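 active = mean activation of at least 80% with every replicate also reaching 80%; inconclusive = mean reaches 80% but some replicate falls short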;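 also: 0% = neutral control wells and 100% = parthenolide positive control wells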
Ecoli rRNA inh – reduced GFP signal of wild-type E. coli, primary screen, bacterial rRNA inhibitor project, GFP/RFP fluorescence, OD600, single point. GFP signal change (wild-type ribosome), % (test concentration not listed). AID 720706, 2013. E. coli WT GFP vs humanized-ribosome RFP mutants, 24 h; stronger effect = lower value; DMSO median 0, no signal -100. actives 1.6% (n = 350,000);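 active = significant combined selectivity score with lowered wild-type GFP, culture density cut under 30%, mutant RFP and density less affected; inactive = any of these conditions unmet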
Active calls of the source: *; ? = inconclusive; . = no result given.

SMILES | Wnt bcat act | AF4-AF9 inh | esBAF inh | MITF act | Ecoli rRNA inh
O=C(Cc1ccc2c(c1)OCCO2)N1CCN(S(=O)(=O)c2cccc(Cl)c2Cl)CC1 | -3 | 30* | . | 6 | -14
CC(C)Sc1ccc(C(=O)Nc2ccc(F)cc2F)cn1 | 49* | -1 | . | ? | 2
CC#CC(=O)N1CCC(C(=O)Nc2ccc(Oc3ccccc3)nc2)CC1 | 14 | -22 | 41* | 27 | -15
Cc1ccc(OCC(=O)c2ccc3c(c2)CCCC3)cc1C | 6 | . | 18 | 97* | .
Cc1ccsc1C1Nc2ccccc2-c2nc3ccccc3n21 (configuration not stated) | 19 | -4 | . | 49 | .
O=Cc1ccc2c(c1)CCN2Cc1ccccc1 | 4 | 5 | -1 | 1 | -19*
Cc1ccc(NC(=O)c2cc(-c3ccco3)on2)cc1C | . | . | 47* | 53 | .
O=C(OCc1ccc(Cl)c(Cl)c1)c1cccnc1Cl | 1 | -1 | 7 | 13 | 2
OCc1cccc(-c2csc(C(O)c3ccccc3)n2)c1 (configuration not stated) | -1 | -4 | 41* | . | 14
CC(=O)c1ccc(NC(=O)c2ccc3c(=O)n4c(nc3c2)CCCCC4)cc1 | 0 | 0 | 15 | -2 | -12
O=C(c1ccccc1)c1ccc(N2CCCC2)cc1 | 20 | . | 60* | 94* | .
COc1ccc(OC)c(Nc2ncnc3c2cnn3-c2ccccc2)c1 | . | . | 28 | 24 | .
Cn1c(=O)c2c(ncn2CC(=O)N/N=C/C=C/c2ccco2)n(C)c1=O | 0 | -6 | -1 | -16 | 18
O=C(NCCc1ccccc1)c1ccc(-c2ccccc2C(F)(F)F)o1 | 1 | -1 | . | . | -40
COC(=O)[C@@]1(Cc2ccccc2)[C@H]2C(=O)N(Cc3ccccc3)C(=O)[C@H]2[C@H]2CN=C(SCc3ccccc3)N21 | -3 | 0 | -3 | -7 | -13
Cc1cccc(Nc2ccc([N+](=O)[O-])cc2C(=O)O)c1 | 0 | 2 | . | -6 | -6
CNC(=O)c1c(NC(=O)c2nc3ccccc3s2)sc2c1CCC2 | . | . | 75* | ? | .
CO[C@@H]1CC[C@@H]2CCN(C)C(=O)[C@H](C)N(C)C(=O)c3cc(C#N)ccc3OC[C@@H]1O2 | . | -1 | 2 | . | 1
O=C(NC1CC(=O)c2sccc21)c1ccc(Cl)cc1Cl (configuration not stated) | 7 | -3 | 43* | 57 | 1
Nc1n[nH]c(N)c1N=Nc1cccc(F)c1 | . | . | 30 | 33 | .
CCN1CCN(c2ccc(S(=O)(=O)N3CCOCC3)cc2NC(=O)C(C)Oc2cccc(Cl)c2)CC1 (configuration not stated) | 0 | 8 | -9 | -3 | 0
COc1ccccc1C(=O)Nc1c(-c2ccccc2)nc2ccccn12 | -1 | -2 | -4 | -9 | -4
Cc1cc(/C=C2\C(=N)N3N=CSC3=NC2=O)c(C)n1Cc1ccccc1 | 36* | 0 | 38 | 22 | -33*
COc1cccc(NC(=O)N(C)C[C@@H]2OCc3ccccc3-c3ccccc3C(=O)N([C@H](C)CO)C[C@H]2C)c1 | . | 2 | 4 | . | -4
O=C(Nc1ccc(F)cc1F)N1CCCC(c2nc(-c3ccc(F)cc3)no2)C1 (configuration not stated) | -7 | -3 | . | 19 | -32
SMILES | Wnt bcat act | AF4-AF9 inh | esBAF inh | MITF act | Ecoli rRNA inh
CC(C)c1csc(CN2CCN(Cc3ccc(F)c(F)c3)C(CCO)C2)n1 (configuration not stated) | -2 | 1 | . | -7 | -12
COc1ccc(C(=O)NCc2cccnc2)cc1Br | . | . | -9 | . | .
COc1ccc(-n2c(SCC(=O)NCc3ccco3)nc3sc4c(c3c2=O)CCN(C)C4)cc1 | 3 | -7 | -6 | 17 | -1
O=C(Nc1cccc([N+](=O)[O-])c1)NC1CCCCCCC1 | 24 | -1 | 78* | 91* | -52
c1cc(-c2cc3nc(NC4CCCCC4)ccn3n2)ccc1OCCN1CCOCC1 | -2 | 6 | 50* | . | -8
Nc1cc(Cl)ccc1Nc1ccncc1 | 2 | -33 | 2 | 0 | 11
Fc1ccc(Oc2ccnc(Cl)n2)c(Cl)c1 | 44* | 4 | . | . | 14
CCOC(=O)C1=CCC(c2ccc(C)cc2)N(S(=O)(=O)c2ccc(C)cc2)C1 (configuration not stated) | -4 | -4 | -3 | . | 2
Cc1cccc(N2CC(C(=O)NC3CCCCCC3)CC2=O)c1C (configuration not stated) | 368* | -1 | 17 | 5 | .
CSc1ccc(/C=N/n2c(C)cc(C)cc2=O)cc1 | -5 | . | 12 | 87* | .
Cc1cccc(N2CCN(C(=O)CSc3ccc4c(c3)OCCO4)CC2)c1C | -2 | -2 | 3 | 6 | -8
COc1ccccc1CNCC(=O)Nc1cc(S(=O)(=O)N2CCCCCC2)ccc1Cl | -4 | -2 | . | -6 | -31*
CC(=O)N1CCN(C(=O)COC(=O)/C=C/c2ccccc2[N+](=O)[O-])CC1 | -4 | 0 | -2 | -21 | 18
CC(NC(=O)c1cc(COc2ccccc2)on1)c1nccs1 (configuration not stated) | 29 | 0 | 64* | 97* | 0
Nc1[nH]c(C(=O)c2ccccc2)c(-c2ccc(F)cc2)c1C(=O)NCCc1c[nH]c2ccccc12 | -5 | 2 | . | . | -29
CC(C)Cc1ccc(S(=O)(=O)Nc2ccc3[nH]c(=O)[nH]c3c2)cc1 | -3 | 0 | -5 | -15 | -25*
CC(=O)c1ccc(-c2nnc(CCC(=O)N3CCCC(C(=O)CC(C)C)C3)o2)s1 (configuration not stated) | -1 | -7 | 83* | 73 | -2
C[C@H](CO)N1C[C@H](C)[C@H](CN(C)C(=O)Nc2ccc3c(c2)OCO3)Oc2c(NS(=O)(=O)c3ccccc3)cccc2C1=O | . | 1 | 68* | . | .
C[C@H](CO)N1C[C@H](C)[C@@H](CN(C)C(=O)c2ccccc2F)Oc2ncc(C#CC(C)(C)O)cc2C1=O | . | -3 | 2 | . | 1
Cc1ccc(-c2csc3nc(CN(C)Cc4ccccc4)[nH]c(=O)c23)cc1 | -2 | -2 | 0 | 5 | -32
COC(=O)C(C)N1C(=O)S/C(=C/c2cc(C)n(C(C)C)c2C)C1=O (configuration not stated) | 38* | . | . | 86* | .
Nc1nc(SCC(=O)N2CCc3ccccc3C2)[nH]c(=O)c1-c1ccccc1 | 11 | . | 56* | 4 | .
O=C(CNc1ccccc1F)Nc1cccc2ccccc12 | 6 | -1 | 64* | 6 | -1
Cc1ccc(-c2cn3cccnc3n2)cc1 | ? | 0 | 36 | 84* | 12
OC1CCN(c2c3c(nc4cc(-c5cccc(F)c5)nn24)CCCC3)CC1 | 5 | -36 | 104* | 88* | -19*
O=C(CNC(=O)C1COc2ccccc2O1)N/N=C\c1ccccc1Cl (configuration not stated) | 1 | -1 | -5 | -3 | 16
O=C(Nc1ccc2c(c1)C(=O)OC2)c1ccc(Cl)cc1 | 8 | -2 | 27 | 30 | 12
Oc1ccc(/C=N/N=C/c2ccc(O)cc2)cc1 | -2 | 3 | 27 | 27 | 5
O=C(Nc1ccccc1)c1cc(C2CCCCN2S(=O)(=O)c2ccccc2)on1 (configuration not stated) | 18 | -2 | 52* | . | 0

Screening data deposited in PubChem BioAssay by Broad Institute.
